GDH-TPI counter-1 = GDH-TPI coupled enzyme inhibition counter-screen. GDH-TPI coupled enzyme counterscreen, NADH absorbance. inhibition, % at 4.8 µM. 360,000 compounds, 1.2% hits; in the data active = inhibition above about 30%;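 note: 0% = DMSO wells and 100% = wells lacking the enzyme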
Mtb BioA inh = inhibitors of Mycobacterium tuberculosis BioA enzyme | 360,000 compounds, 0.096% hits | purified M. tuberculosis BioA enzyme, plate reader | inhibition, % at 9.99 µM; in the data active = inhibition above about 40%
Vc quorum ag = inducers of Vibrio cholerae quorum light production without autoinducers; V. cholerae BH1578 lux reporter, luminescence, 6 h; activation, % at 18.7 µM; 350,000 compounds, 0.16% hits; in the data active = activation mostly above about 9.7%, no sharp cut-off
FBA Mtb inh = inhibitors of M. tuberculosis fructose-bisphosphate aldolase | P9WQA3 | inhibition, % at 1 µM | AID 588726 | 360,000 compounds, 2.3% hits | purified M. tuberculosis FBA, fluorescence read-out;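 note: 0% = vehicle and 100% = reference inhibitor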
Target sequence (P9WQA3 whole entry, looked up): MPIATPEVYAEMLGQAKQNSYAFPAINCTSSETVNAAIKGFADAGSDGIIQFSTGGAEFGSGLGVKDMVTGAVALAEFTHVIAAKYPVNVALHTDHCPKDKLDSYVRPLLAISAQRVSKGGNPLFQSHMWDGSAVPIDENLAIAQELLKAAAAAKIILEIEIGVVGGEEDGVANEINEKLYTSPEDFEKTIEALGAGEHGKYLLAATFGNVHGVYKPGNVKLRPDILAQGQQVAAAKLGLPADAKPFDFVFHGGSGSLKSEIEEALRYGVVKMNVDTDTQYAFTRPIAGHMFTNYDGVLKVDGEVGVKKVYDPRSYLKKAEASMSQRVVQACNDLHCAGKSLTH
Mtb FBA inh conf = confirmation of M. tuberculosis fructose-bisphosphate aldolase inhibitors; purified M. tuberculosis FBA, fluorescence read-out; inhibition, % at 1 µM; 5,600 compounds, 78% hits; shares compounds with FBA Mtb inh;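 note: 0% = vehicle wells and 100% = reference inhibitor wells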
GDH-TPI counter-2 = counter-screen for M. tuberculosis FBA inhibitors: GDH-TPI coupled enzyme inhibition; shares compounds with FBA Mtb inh; GDH-TPI coupled enzyme counterscreen, fluorescence; inhibition, % at 1 µM; 5,600 compounds, 81% hits; AID 652141; in the data active = inhibition above about 10%
GDH-TPI DR = GDH-TPI dose response counter-screen for Mtb FBA; GDH-TPI coupled enzyme assay, fluorescence, artifact counterscreen; shares compounds with FBA Mtb inh; AID 652145; 170 compounds, 79% hits; IC50, µM; call rule not given here
Starred values were filed as active, the others as inactive; i = inactive; nt = not tested or not shown; + = active, no number. Compounds with a hit are over-represented: about 3% of the library has one in this group of screens. Cut-off read from the data, not from the text of the source, unless noted: active = inhibition above about 27%; inactive = the rest.

SMILES	GDH-TPI counter-1	Mtb BioA inh	Vc quorum ag	FBA Mtb inh	Mtb FBA inh conf	GDH-TPI counter-2	others
CC(C)NC(=O)N1C[C@H]2[C@@H](c3ccccc31)[C@H](CO)N2C(=O)Nc1ccccc1	nt	0	nt	nt	nt	nt
CCN1CCN(c2oc(-c3ccc(OC)cc3)nc2C#N)CC1	26	2	0	32*	143*	119*
C[C@H](CO)N1C[C@H](C)[C@H](CN(C)C(=O)CN(C)C)Oc2cc(-c3ccc(C#N)cc3)ccc2S1(=O)=O	nt	-1	nt	nt	nt	nt
COc1cccc(CNC(=O)C[C@@H]2C=C[C@@H](NC(=O)C3CCOCC3)[C@H](CO)O2)c1	nt	0	nt	nt	nt	nt
O=C(Nc1nnc(-c2ccc(Cl)cc2)o1)C1CCCCC1	-5	1	0	0	nt	nt
CCOc1ccc(C(=O)N/N=C/c2ccc(SC)cc2)cc1	12	-1	i	-5	nt	nt
O=C(COc1ccc2c3c(c(=O)oc2c1)CCCC3)NCc1ccccn1	9	2	i	86*	+	+
COc1ccc2sc(-c3ccc(S(C)(=O)=O)cc3)c(-c3ccc4c(c3)OCCO4)c2c1	27	0	i	12	nt	nt
COC(=O)c1scc2c(=O)cc(C(F)(F)F)[nH]c12	-3	-2	i	29*	nt	+
O=C(Nc1cccc(Cl)c1)N[C@H]1CC[C@@H](CCNC(=O)C2CCCCC2)O[C@@H]1CO	nt	0	nt	nt	nt	nt
Cc1cc(C)n2cc(CSc3ccc(Br)cc3)nc2n1	1	nt	7	8	nt	nt
O=C(COC(=O)c1ccc(Cl)cc1)NC1CCCCCC1	5	-2	-1	0	nt	nt
Cc1ccc(CN2CCSc3ccc(C(=O)NCc4ccco4)cc32)cc1	4	-2	1	54*	5	-1
O=c1oc(C2(O)CCCCC2)cc2ccc(Br)cc12	16	0	i	8	nt	nt
Cc1ccc(S(=O)(=O)N(C)C[C@@H]2Oc3ncc(C#CC4(O)CCCC4)cc3C(=O)N([C@H](C)CO)C[C@@H]2C)cc1	nt	2	nt	nt	nt	nt
COc1ccc2cc(-c3cc(C(=O)OCC(=O)NC4CCS(=O)(=O)C4)c4ccccc4n3)ccc2c1 (stereo unspecified)	12	nt	-1	28*	122*	96*
O=[N+]([O-])c1ccc(/C=N/NC2=NS(=O)(=O)c3ccccc32)cc1	14	0	-5	-4	nt	nt
CCN1CCN(C(=O)c2ccc3nc(-c4ccccc4)c(-c4ccccc4)nc3c2)CC1	25	3	i	44*	129*	91*
Cc1nnc(N2C(=O)c3cccc4cccc(c34)C2=O)s1	13	nt	0	16	nt	nt
O=S(=O)(Nc1cccc2ccccc12)N1CCCC1	-5	-1	i	28*	72*	59*
Cc1noc(C)c1S(=O)(=O)N(C)C[C@@H]1OCCCC[C@@H](C)Oc2ccc(NS(=O)(=O)c3cn(C)cn3)cc2C(=O)N([C@H](C)CO)C[C@@H]1C	nt	-2	nt	nt	nt	nt
CCOc1ccc(N=c2oc3cc(O)ccc3cc2C(=O)NCC2CCCO2)cc1 (stereo unspecified)	2	-18	0	56*	39*	36*
COc1cc(/C=C/C(=O)OCC(=O)Nc2ccc(S(N)(=O)=O)cc2)ccc1O	28	0	i	3	nt	nt
O=C1c2ccccc2NC(c2ccc(F)cc2)N1Cc1ccco1 (stereo unspecified)	16	-3	i	49*	85*	61*
CC(C)C#Cc1cnc2c(c1)C(=O)N([C@@H](C)CO)C[C@H](C)[C@@H](CN(C)C(=O)c1cccc(F)c1)O2	nt	-2	nt	nt	nt	nt
SMILES	GDH-TPI counter-1	Mtb BioA inh	Vc quorum ag	FBA Mtb inh	Mtb FBA inh conf	GDH-TPI counter-2	others
Cn1c(SCc2cccc([N+](=O)[O-])c2)nc2ccccc2c1=O	9	1	-1	2	nt	nt
CC(C)NC(=O)Nc1ccc2c(c1)C(=O)N([C@@H](C)CO)C[C@H](C)[C@H](CN(C)C(=O)Nc1cccc3ccccc13)O2	nt	0	nt	nt	nt	nt
CCc1c(C)c2ccc(OCC(=O)N(C)C)c(C)c2oc1=O	3	4	-2	76*	+	+
O=C1c2cccc3cccc(c23)C(=O)N1CC1CCCO1 (stereo unspecified)	10	3	0	31*	52*	28*
O=C(CCCN1C(=O)S/C(=C\c2ccccc2)C1=O)NNC(=O)c1ccccc1O	13	nt	0	-6	nt	nt
COc1ccc(-c2cc(C(=O)NCCN3CCOCC3)c3ccccc3n2)cc1	18	-2	-8	47*	81*	93*
COc1ccc(-c2nc(C#N)c(NCc3ccccc3Cl)o2)cc1OC	23	nt	0	57*	114*	81*
O=C(O)CCc1nn2c3ccccc3n(Cc3ccccc3)c2nc1=O	4	nt	i	36*	3	0
O=C(NCc1ccc(Cl)cc1)c1ccc2ccccc2n1	-2	-3	0	65*	137*	118*
O=C(N/N=C/c1cccc([N+](=O)[O-])c1)c1cc2c(ccc3ccccc32)o1	-1	-1	nt	2	nt	nt
CCN(CC)CCCNC(=O)CCC(=O)Nc1ccc2nc(N3CCC(C)CC3)cc(C)c2c1	-3	3	i	65*	12	-2	GDH-TPI DR=1.3*
N=c1c(S(=O)(=O)c2ccccc2)cc2c(=O)n3ccccc3nc2n1Cc1ccco1	19	-1	i	64*	134*	97*
COc1cc(-c2cc3nc(NCc4cccc(Cl)c4)ccn3n2)cc(OC)c1OC	3	0	i	15	nt	nt
CC(C)Cc1nc(C(N)=O)c2[nH]c(=O)n(-c3ccc(F)cc3)c2n1	2	-2	0	10	nt	nt
Cc1cccn2c(=O)c3cc(C(=O)NCc4ccco4)c(=N)n(C4CCCC4)c3nc12	13	-2	0	90*	78*	63*
Nc1ccc2c(c1)C(=O)N(CCCCCC(=O)O)C2	4	-1	-2	38*	121*	110*
O=c1cc(CCl)[nH]c2nc3ccccc3n12	21	-2	-1	47*	169*	112*
CCCNC(=O)N(C)C[C@H]1Oc2cc(C#CC(C)(C)O)ccc2S(=O)(=O)N([C@H](C)CO)C[C@H]1C	nt	2	nt	nt	nt	nt
COc1ccc(-c2cc(-c3ccccc3)c(C#N)c(=S)[nH]2)cc1	0	nt	i	1	nt	nt
CCOc1ccc2[nH]c3c(N4CCc5ccccc5C4)ncnc3c2c1	10	-2	0	32*	+	+

Compound activity from PubChem.
